From PubChem
TRHR ag: TRH receptor (human) agonism; TRHR cells, calcium flux fluo-8, FDSS agonist mode; activation, % at 2 µM; 360,000 tested, 0.18% active; note: 0% is about no effect
Target sequence (P34981 whole entry, looked up): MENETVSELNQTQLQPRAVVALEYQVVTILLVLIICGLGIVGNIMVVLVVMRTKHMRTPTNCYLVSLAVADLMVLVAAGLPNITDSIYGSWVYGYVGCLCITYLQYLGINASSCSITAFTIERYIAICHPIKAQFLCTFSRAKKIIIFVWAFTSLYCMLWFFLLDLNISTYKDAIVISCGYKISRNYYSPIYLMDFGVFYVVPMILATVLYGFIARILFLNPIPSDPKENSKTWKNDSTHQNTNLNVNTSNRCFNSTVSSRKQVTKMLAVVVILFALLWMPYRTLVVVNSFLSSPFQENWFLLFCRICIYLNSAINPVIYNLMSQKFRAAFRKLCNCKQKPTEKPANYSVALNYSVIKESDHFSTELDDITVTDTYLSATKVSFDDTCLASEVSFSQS
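Steps: seed TRHR cells overnight; add fluo-8 no-wash Ca dye, RT 30 min–1.5 h; record 10 s baseline; pin-transfer compounds; monitor fluorescence 1 cycle/s for the agonist window. Calcium increases flag candidate agonists.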
TRHR enhancer: allosteric enhancers of human TRH receptor. P34981. TRHR cells, fluo-8 calcium fluorescence, EC20 TRH enhancement. enhancement, % at 2 µM. 360,000 tested, 0.66% active; in the data active = enhancement above about 30%; note: 0% is about no effect
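TRHR-expressing cells loaded with fluo-8 calcium dye were read kinetically (ex 480/em 530) during compound addition, then stimulated with an EC20 of TRH (10 nM final). Enhancement of the Gq-mediated intracellular calcium response was scored.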
D1 ag: activates the human D1 dopamine receptor | HEK293 T-REx D1 cells, calcium flux, agonist mode | AID 504660 | P21728 | 360,000 tested, 1% active | activation, % at 2 µM; note: 0% is about no effect
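Agonism was scored from calcium flux recorded over 180 s (1 read/s) after pintool compound addition, following a 10-cycle baseline. Cells were inducible force-coupled HEK293 TREx D1, plated overnight at 30 C and loaded with no-wash calcium dye.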
D1 PAM: potentiators of human D1 dopamine receptor; potentiation, % at 10 µM; 360,000 tested, 0.036% active; P21728; HEK293 TREx D1 cells, calcium flux, dopamine EC20 potentiation; AID 504651; in the data active = potentiation above about 30%; note: 0% is about no effect
D1 antag: human D1 dopamine receptor antagonism. P21728. AID 504652. activity change, negative = inhibition, % at 10 µM. HEK293 TREx D1 cells, calcium flux, dopamine EC80; stronger effect = lower value. 360,000 tested, 3.2% active; in the data active = activity change below about -30%; note: % is set by controls: 0 for no effect and ±100 for the full control effect
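Cells carrying a force-coupled, tetracycline-inducible human D1 receptor report calcium flux. Each well gets a 10 s baseline, compound with 180 s monitoring, then an EC80 dopamine stimulus with a second 180 s kinetic read.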
USP1-UAF1 inh: inhibitors of human USP1/UAF1 deubiquitinase; O94782; recombinant USP1/UAF1, Ub-Rhodamine cleavage fluorescence; Potency, µM (doses to about 57.1 µM), for the others: at the highest dose activity change, negative = inhibition, hits mostly inhibitors; 390,000 tested, 0.23% active; AID 743255; active = well fitted inhibition curve with a large enough effect; note: potency is the fitted concentration of half-maximal effect; % is set by controls: 0 for no effect and ±100 for the full control effect; nearly all actives have a fitted effect of over 60% in size
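USP1/UAF1 complex (1 nM) preincubated 15 min at room temperature with compound, then Ub-Rho substrate (150 nM final) added. Kinetic fluorescence at 480/540 nm over 6 reads at 60 s intervals; 50 mM HEPES pH 7.8, 0.5 mM EDTA, 0.1 mg/ml BSA, 1 mM TCEP, 0.01% Tween-20.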
The depositor's hits bear a star. Rows were chosen to be rich in hits. Some 4.4% of all compounds tested hit in one or more screens of this group. Cut-off read from the data, not from the text of the source, unless noted: active = activation above about 30%; inactive = the rest.

`C=C(C)n1c(=O)n(Cc2ccc(C)cc2)c2ccccc21` gave TRHR ag 0.1, TRHR enhancer -3.0, D1 ag -0.6, D1 PAM -0.6, D1 antag -0.1 and USP1-UAF1 inh -2.6%.
For COc1ccc2nc(NC(=O)CSc3ccccc3)sc2c1 the results were TRHR ag -0.8, TRHR enhancer 32.1*, D1 ag 17.5, D1 PAM -1.4, D1 antag -13.2 and USP1-UAF1 inh -12.1%.
Screening Cc1c(NC(=O)c2cc(-n3cnnc3)ccc2Cl)cccc1-c1nc2ccccc2o1 returned TRHR ag -0.4, TRHR enhancer 4.1, D1 ag -0.4, D1 PAM -23.2, D1 antag -44.1* and USP1-UAF1 inh -22.6%.
`O=C(c1ccccc1)N1CCN(CC#Cc2ccccc2)CC1` gave TRHR ag 0.5, TRHR enhancer 0.0, D1 ag -1.1, D1 PAM -2.7, D1 antag 0.2 and USP1-UAF1 inh -8.0%.
`c1ccc(Cn2nnnc2CN2CCOCC2)cc1` gave TRHR ag 0.4, TRHR enhancer 2.8, D1 ag 4.3, D1 PAM -11.1, D1 antag -33.6* and USP1-UAF1 inh -8.3%.
For COc1ccc(Br)cc1CNC(=O)C1CCCN(S(=O)(=O)N2CC(C)CC(C)C2)C1 (configuration not stated) the results were TRHR ag 0.5, TRHR enhancer -9.1, D1 ag 4.1, D1 PAM -3.5, D1 antag -32.6* and USP1-UAF1 inh -26.0%.
Screening CC(Sc1nc(N)cc(=O)[nH]1)C(=O)Nc1nc2c(s1)CCCC2 (configuration not stated) returned TRHR ag 0.2, TRHR enhancer -10.4, D1 ag 3.3, D1 PAM -7.3, D1 antag -41.5* and USP1-UAF1 inh -14.8%.
For Clc1ccc(CN2C3=NCCCN3c3ccccc32)cc1 the results were TRHR ag -0.2, TRHR enhancer 3.0, D1 ag 71.6*, D1 PAM -9.2, D1 antag -60.3* and USP1-UAF1 inh -14.2%.
Screening CSc1nc2ccc3nc(NC(=O)c4ccccc4)sc3c2s1 returned TRHR ag 0.4, TRHR enhancer 37.3*, D1 ag -0.7, D1 PAM -0.1, D1 antag -3.4 and USP1-UAF1 inh -15.6%.
COc1ccc(C(=O)Nc2nnc(S(=O)(=O)N(C)c3ccc(C)cc3)s2)cc1 was read as TRHR ag -0.4, TRHR enhancer 0.4, D1 ag -0.9, D1 PAM -4.1, D1 antag 3.4 and USP1-UAF1 inh inconclusive.
For Cc1ccc(NC(=O)C(Cc2c[nH]c3ccccc23)NC(=O)OC(C)(C)C)c(C)c1 (configuration not stated) the results were TRHR ag -1.2, TRHR enhancer -7.0, D1 ag 1.5, D1 PAM -4.8, D1 antag -35.0* and USP1-UAF1 inh -4.5%.
Screening Cc1cccc(CCNC(=O)C2CCCN(S(=O)(=O)c3ccc4c(c3)oc(=O)n4C)C2)c1 (configuration not stated) returned TRHR ag -1.6, TRHR enhancer -5.0, D1 ag -1.3, D1 PAM -3.1, D1 antag -50.2* and USP1-UAF1 inh inconclusive.
`COC(=O)c1scc(C)c1NC(=O)c1ccccc1F` gave TRHR ag -1.6, TRHR enhancer 17.9, D1 ag 0.7, D1 PAM -3.5, D1 antag -37.1* and USP1-UAF1 inh -19.2%.
For COc1ccc(CNC(=O)CCc2nc3cccnc3n2Cc2ccccc2)cc1 the results were TRHR ag -1.3, TRHR enhancer 0.5, D1 ag 0.0, D1 PAM 2.5, D1 antag 3.0 and USP1-UAF1 inh -27.8%.
COc1ccc(C(=O)c2oc3ccccc3c2NC(=O)COc2ccccc2)cc1 was read as TRHR ag 0.6, TRHR enhancer 1.3, D1 ag 2.7, D1 PAM 0.5, D1 antag 2.1 and USP1-UAF1 inh -20.1%.
For Cn1cc(CCNCc2cn[nH]c2-c2ccc(-c3ccccc3)cc2)cn1 the results were TRHR ag 0.4, TRHR enhancer 4.1, D1 ag 2.5, D1 PAM -6.0, D1 antag -0.3 and USP1-UAF1 inh -2.3%.
`CCOC(=O)C1CCN(C(=O)Cn2nc(C)n3c(cc4sccc43)c2=O)CC1` gave TRHR ag -0.2, TRHR enhancer 7.0, D1 ag 0.5, D1 PAM -5.8, D1 antag -41.7* and USP1-UAF1 inh -7.0%.
For COc1ccc(OC)c(C2/C(=C(/O)c3ccccc3)C(=O)C(=O)N2Cc2ccco2)c1 (configuration not stated) the results were TRHR ag -0.1, TRHR enhancer -2.2, D1 ag 2.0, D1 PAM -5.7, D1 antag -8.7 and USP1-UAF1 inh 0.5%.
Cc1ccc(NC(=S)Nc2ccc(Br)cc2)cc1 was read as TRHR ag 1.2, TRHR enhancer -9.0, D1 ag 14.1, D1 PAM -15.0, D1 antag -33.4* and USP1-UAF1 inh -0.4%.
`CC(=O)Nc1ccc(NC(=S)Nc2ccc(Br)cc2)cc1` gave TRHR ag 0.2, TRHR enhancer -11.5, D1 ag 7.6, D1 PAM -0.9, D1 antag -5.6 and USP1-UAF1 inh -20.5%.
Screening CCC(C)NC(=O)c1sc2nc(C)c(C(=O)Nc3ccc(C)cc3C)c(-c3ccccc3Cl)c2c1N (configuration not stated) returned TRHR ag 0.1, TRHR enhancer 13.6, D1 ag 2.2, D1 PAM -0.1, D1 antag -7.2 and USP1-UAF1 inh -27.6%.
`COc1ccc(C(=O)NNc2ncnc3c2cnn3-c2cccc(Cl)c2)cc1OC` gave TRHR ag -0.5, TRHR enhancer 1.3, D1 ag -4.0, D1 PAM 3.5, D1 antag -5.4 and USP1-UAF1 inh -11.8%.
`O=C(CN1CCCCC1)Nc1nc(-c2ccccc2)cs1` gave TRHR ag 0.3, TRHR enhancer -0.1, D1 ag -0.5, D1 PAM -0.7, D1 antag -8.2 and USP1-UAF1 inh -5.4%.
Screening CCn1cc2nc(SCc3cccc(OC)c3)n(Cc3ccc(Cl)cc3)c(=O)c2n1 returned TRHR ag -1.6, TRHR enhancer 14.2, D1 ag 13.1, D1 PAM 0.9, D1 antag 4.9 and USP1-UAF1 inh -5.7%.
For CCC(C)NC(=O)c1nn(-c2ccc(C)cc2)c(=O)n(C)c1=O (configuration not stated) the results were TRHR ag 0.0, TRHR enhancer 4.7, D1 ag 0.0, D1 PAM 0.0, D1 antag -5.6 and USP1-UAF1 inh -31.8%.
Screening COc1ccc(-c2noc(=O)n2Cc2ccccc2F)cc1 returned TRHR ag -0.6, TRHR enhancer 0.8, D1 ag 4.3, D1 PAM -5.3, D1 antag -30.2* and USP1-UAF1 inh -8.7%.
